Growth data for 14 molecules are collected here from PubChem BioAssay (NCI).

Molecules are shown by their SMILES. Compounds without any hit were thinned out: in the full panel of roughly 83,000, 20% have a hit.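 Plates (96-well) were seeded with cells, treated with compound at one concentration, and incubated for 48 hours before percent growth was determined.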 Unmarked numbers belong to inactive results. Active and inactive are the calls of the source. Rule for the calls: active = growth percent below 10; inactive = the rest.

Assay in all cases: NCI-60 one-dose screen, 48 h (100 = growth as untreated, 0 = no growth, -100 = all killed)
Common to all, as to settings: 10 µM

Experiment [1] deals with NCI-H23 lung.
The subject of experiment [2] is NCI-H226 lung.
For experiment [3], the system named is HOP-62 NSCLC.
Experiment [4] concerns NCI-H460 lung.
Experiment [5] has as its system HOP-92 NSCLC.
Experiment [6] relates to NCI-H522 lung.
Experiment [7] relates to A549/ATCC NSCLC.
In experiment [8] the test system is 786-0 renal.
In experiment [9] the test system is COLO 205 colon.
The subject of experiment [10] is NCI-H322M lung.

As for `CCOC(=O)c1c(CSc2ccccc2)n(C)c2cc(CN(C)C)c(O)c(CN(C)C)c12`, the growth in experiment [1] was 33.8%; in experiment [2], 46.6%; in experiment [3] it was 72.2%; in experiment [4], 34.6%; in experiment [5] it was 32.5%; in experiment [6], 62.4%. Also, the growth in experiment [7] was 49.6%; in experiment [8], 45.3%; in experiment [9] it was -37.8% (active).

For the molecule `Nc1nc2c(F)c(F)c(F)c(F)c2s1`, the growth is 102% in experiment [1]; 98.6% in experiment [2]; 92.6% in experiment [3]; 107% in experiment [4]; 90.5% in experiment [5]; 89.5% in experiment [6]. For the same molecule, the growth was 99.4% in experiment [7], 85.1% in [8] and 114% in experiment [9].

`OCc1[nH]nc2cc(Nc3ncc4ccc(Br)c(OC5CCC(O)CC5)c4n3)ccc12` (centres undefined): the growth in experiment [1] was -88.8% (active); in experiment [2], -2.72% (active); in experiment [3] it was 0.469% (active); in experiment [4], 2.31% (active); in experiment [5], 20.9%; in experiment [6], -31.2% (active). Besides, the values for the growth in [7], in experiment [8] and in experiment [9] were 4.04% (active), -26% (active) and -76.9% (active), respectively.

`CC(=O)Nc1nc(-c2ccc(N3CCN(C)CC3)c(NS(=O)(=O)c3ccc(C(F)(F)F)cc3)c2)cs1`: the growth in [1] is 55.8%; in [2] it was 40.1%; in experiment [3] it was 63.7%; in experiment [4], 31.3%; in experiment [5] it was 9.58% (active); in [6], 11.4%. In addition, the growth in experiment [8] is -62.5% (active); in experiment [9], 36%.

Consider `CO[C@H]1CSS[C@@H]1Cn1nc(-c2ccc(Oc3ccccc3)cc2)c2c(N)ncnc21`, for which the growth was 40.4% in experiment [1]; 16.6% in experiment [2]; 53.4% in experiment [10]; 21.1% in experiment [4]; 20.5% in [5]; -13% (active) in [6]. For the same molecule, the results for the growth in [8] and in [9] were 45% and 36.1%, respectively.

In the case of `Cc1cc2c(c(O)c1Br)-c1ncoc1C(=O)[C@]1(C)CC[C@H](C(C)C)[C@H]21`, the growth in [1] is 36.8%; in [2] it was 38.5%; in experiment [3], 38%; in experiment [4], 18.4%; in experiment [5], 35.4%; in [6], -20.6% (active). Moreover, the growth in [7] was 16.5%; in experiment [8], 66.5%; in experiment [9] it was -15.9% (active).

As for `O=C1NC(=NC23CC4CC(CC(C4)C2)C3)N/C1=C\c1ccc2ncsc2c1`, the growth was -10.3% (active) in experiment [1]; -4% (active) in experiment [2]; 9.31% (active) in experiment [3]; 7.74% (active) in [4]; 5.85% (active) in [5]; -7.87% (active) in [6]. The results for the growth in [7], in experiment [8] and in [9] were 16.5%, 16.1% and -29.6% (active), respectively.

For `C=C[C@@]12CN3CC[C@]1(O)[C@@](C(=O)OC)(CO2)c1[nH]c2ccccc2c1C3`, the growth in experiment [1] is 78%; in experiment [2] it was 83.1%; in [3], 99.5%; in experiment [4] it was 87.2%; in experiment [5], 54.9%; in [6] it was 22.3%. For the same molecule, the growth is 87.6% in experiment [7], 84% in experiment [8] and 33.7% in experiment [9].

Turning to `COC1=C[C@]23CCC(=O)N2CCc2cc4c(cc2[C@@H]3[C@@H]1OC(=O)CCCC(C)C)OCO4`, the growth is 53.2% in experiment [1]; 23.3% in experiment [2]; 70.5% in experiment [3]; 17.4% in [4]; 95.6% in [5]; -2.41% (active) in experiment [6]. Besides, the growth in [7] is 49.9%; in [8] it was 80.5%; in experiment [9], 68%.

As to `N#Cc1ccc(-c2nn(-c3ccc(C(=O)O)cc3)cc2CNc2cccc(Br)c2)cc1`, the growth in experiment [1] was 10.6%; in experiment [2], 44.4%; in experiment [3], 42%; in experiment [4], 37.8%; in experiment [5], 56.5%; in [6] it was 73.4%. Moreover, the growth in experiment [7] is 55.7%; in experiment [8], 45%; in [9], 117%.

With `O=C1Nc2cc(-c3ccc(NC(=O)c4cccc([N+](=O)[O-])c4)cc3)ccc2/C1=C/c1ccc[nH]1`, the growth is 71.6% in experiment [1]; 76.7% in experiment [2]; 94.9% in [3]; 103% in experiment [4]; 109% in [5]; 84.3% in experiment [6]. Also, the growth in [7] was 94.5%; in [8], 103%; in [9], 42.9%.

In the case of `O=C(O)CCCCCCCCCCN1C(=O)/C(=C/c2cnc(-c3ccc(Cl)cc3)s2)SC1=S`, the growth in experiment [1] was 11.8%; in experiment [2], 34.8%; in experiment [10], 5.41% (active); in [4] it was 4.44% (active); in experiment [5], -40.9% (active); in [6], -16% (active). Further, the figures for the growth in experiment [7], in experiment [8] and in experiment [9] were -19.6% (active), 28.1% and 139%, respectively.

As for `CC(=O)OC[C@@]1(C)C2CC[C@]3(C)C(CC=C4C5CC(C)(C)CC[C@]5(C(=O)Nc5ccccc5)CC[C@]43C)[C@@]2(C)C[C@@H](OC(C)=O)[C@@H]1OC(C)=O` (some centres undefined), the growth in experiment [1] is 40.2%; in experiment [10], 61.1%; in [3], 32.8%; in experiment [4] it was 32%; in experiment [5], 40.1%; in experiment [6] it was 42%. In addition, the growth in [7] is 39.6%; in [8], 45.7%; in experiment [9], 45.5%.

`O=C1Nc2ccc(Cl)cc2/C1=C/c1ccc(OCc2ccccn2)cc1`: the growth in [2] was 1.26% (active); in experiment [10] it was 64.2%; in [3], 45.6%; in experiment [4], 16%; in experiment [5] it was 72.1%; in [6] it was 66%. Besides, the growth in experiment [7] was 64.4%; in experiment [8], 25.7%; in experiment [9], 89.1%.
